This is a sample that favours compounds with a hit; in the whole collection about 3.5% have one here.
MITF inh: inhibitors of human MITF; inhibition, % at 2.6 µM; hit rate 0.91% among 650,000; AlphaScreen MITF homodimerization, bead proximity signal; O75030; in the data active = inhibition above about 50%
TEAD-YAP block: TEAD-YAP interaction inhibition; HEK-TIYL cells, TEAD-Gal4/YAP UAS-luciferase luminescence; inhibition, % at 9.12 µM; hit rate 1.4% among 640,000; AID 1259422; in the data active = inhibition above about 32%
FBW7 act: human FBW7 E3 ligase activation, primary screen | Q969H0 | AlphaScreen FBW7–phospho-cyclin E peptide binding, activator screen | normalized activity (activation), % at 26.1 µM | hit rate 0.13% among 650,000 | AID 1259310; in the data active = normalized activity above about 1.9%;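 note: purified mutant Fbw7 with reduced substrate affinity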
Target sequence (Q969H0 whole entry, looked up): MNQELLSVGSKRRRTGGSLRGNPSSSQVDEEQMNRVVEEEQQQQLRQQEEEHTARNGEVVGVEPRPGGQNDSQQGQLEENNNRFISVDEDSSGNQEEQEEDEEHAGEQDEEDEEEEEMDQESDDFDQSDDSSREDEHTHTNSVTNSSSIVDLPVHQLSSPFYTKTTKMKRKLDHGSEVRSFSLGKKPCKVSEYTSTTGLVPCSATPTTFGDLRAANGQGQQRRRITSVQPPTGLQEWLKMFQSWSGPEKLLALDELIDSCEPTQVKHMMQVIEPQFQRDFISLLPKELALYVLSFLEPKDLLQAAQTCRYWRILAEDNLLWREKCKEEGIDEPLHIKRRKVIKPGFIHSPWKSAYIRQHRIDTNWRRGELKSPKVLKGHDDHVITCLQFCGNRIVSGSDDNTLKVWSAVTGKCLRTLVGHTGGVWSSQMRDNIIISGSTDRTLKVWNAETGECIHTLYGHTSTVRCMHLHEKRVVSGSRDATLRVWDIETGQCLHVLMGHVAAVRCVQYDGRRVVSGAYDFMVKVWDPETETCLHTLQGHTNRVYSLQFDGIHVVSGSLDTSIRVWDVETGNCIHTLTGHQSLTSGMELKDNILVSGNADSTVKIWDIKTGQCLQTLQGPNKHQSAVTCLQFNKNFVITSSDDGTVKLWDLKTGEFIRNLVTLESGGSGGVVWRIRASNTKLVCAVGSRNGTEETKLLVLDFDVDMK
GPR151 activ: activates the human receptor GPR151; hit rate 1% among 650,000; PathHunter beta-arrestin GPR151 cells, luminescence; Q8TDV0; AID 1508602; activation, % at 11.2 µM; in the data active = activation above about 4.9%
MITF inh conf: human MITF inhibition, confirmation. AlphaScreen MITF homodimerization, biotin/His-MITF beads. hit rate 16% among 4,700. shares compounds with MITF inh. inhibition, % at 2.6 µM. AID 1259372;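 active = inhibition above a cutoff derived from the DMSO control wells, cut at about 28% in these data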;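 note: inhibitors lower the bead chemiluminescence by keeping MITF from dimerizing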
AlphaScreen DR: AlphaScreen optical interference, dose response counter-screen | shares compounds with MITF inh | AlphaScreen optical interference counterscreen, cell-free | IC50, µM | hit rate 6% among 480; call rule not given here
AlphaScreen intf2: counter-screen: compounds optically interfering with AlphaScreen; hit rate 7.6% among 4,700; inhibition, % at 2.6 µM; shares compounds with MITF inh; LysRS AlphaScreen counterscreen, signal interference, triplicate; AID 1259376;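 active = inhibition above a cutoff derived from the DMSO control wells, cut at about 30% in these data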
Large screens that a line does not name were inactive (follow-up assays come after a bar, where shown).

FC(F)(F)c1ccccc1CN1CCN(Cc2ccc(Br)cc2)CC1	MITF inh 82 | MITF inh conf inactive | AlphaScreen intf2 inactive
O=C(NC(Cc1c[nH]c2ccccc12)C(=O)Nc1ccccc1)Oc1ccccc1 (stereo not given)	none
O=P(O)(O)O[C@@H]1[C@@H](OP(=O)(O)O)[C@@H](OP(=O)(O)O)[C@@H](O)[C@H](O)[C@H]1OP(=O)(O)O	none (no result: TEAD-YAP block, FBW7 act)
COc1cc(/C=C/C(=O)Nc2nnc(C(F)(F)F)s2)cc(OC)c1OC	MITF inh 52 | MITF inh conf inactive | AlphaScreen intf2 inactive
Cc1ccc(NCc2ccncc2)c(Br)c1	MITF inh 69 | MITF inh conf inactive | AlphaScreen intf2 inactive
Cc1nn(-c2ccc(F)cc2)c(C)c1CNCc1ccccc1	MITF inh 70 | MITF inh conf inactive | AlphaScreen intf2 inactive
CC1=CC(C)(C)N(C(=O)CNCCN2CCOCC2)c2cc(C)ccc21	MITF inh 58.8 | MITF inh conf inactive | AlphaScreen intf2 inactive
C/C(=N\NC(=O)c1n[nH]c2c1CCCC2)c1ccc(O)cc1	none
COc1ccc(CN2CCC(N3CCCC3)CC2)cc1	MITF inh 52 | MITF inh conf inactive | AlphaScreen intf2 inactive
O=C1c2cccc3cccc(c23)C(=O)N1CCS(=O)(=O)OCC(F)(F)F	none
COc1cccc(CC(C2CCN(C(=O)CSC)CC2)N(C)Cc2ccccn2)c1 (stereo not given)	MITF inh 52.2 | MITF inh conf inactive | AlphaScreen intf2 33.6
CCCNC(=O)CCn1nc(-c2ccc(C)cc2)c2ccccc2c1=O	none
COc1ccc(Cl)cc1NC(=O)CCCS(=O)(=O)c1nc(-c2ccccc2OC)cc(C(F)(F)F)n1	none
COc1ccc2oc(=Nc3ccccc3)c(-c3nc4ccccc4[nH]3)cc2c1	none
Cc1ccc(O)c(NC(=S)NC(=O)/C=C/c2ccco2)c1	MITF inh 62 | MITF inh conf 30 | AlphaScreen DR inactive | AlphaScreen intf2 inactive
O=C(/C=C/c1ccco1)NC(=S)Nc1cccc(C(=O)O)c1	MITF inh 69 | MITF inh conf 62 | AlphaScreen DR inactive | AlphaScreen intf2 inactive
CCOc1ccc(/C=C/C(=O)Nc2nc3ccc(S(C)(=O)=O)cc3s2)cc1OC	MITF inh 73.2 | MITF inh conf inactive | AlphaScreen intf2 inactive
c1ccc(-c2ccc(OCCCn3cncn3)cc2)cc1	MITF inh 60.9 | MITF inh conf inactive | AlphaScreen intf2 inactive
NC(=O)Cn1cnc2sc3c(c2c1=O)CCC3	MITF inh 65.8 | MITF inh conf 59.9 | AlphaScreen DR inactive | AlphaScreen intf2 inactive
Cc1cc(OCCOCCN2CCN(C)CC2)cc(C)c1Cl	MITF inh 62 | MITF inh conf inactive | AlphaScreen intf2 inactive
COc1cc2c(cc1OC)C(C(=O)N1CCCC(C)C1)C1c3ccccc3CCN1C2=O (stereo not given)	none
CCOc1ccccc1Nc1nnc(SCC(=O)NC)s1	none
Cc1ccccc1CN1CCN(Cc2cccnc2)CC1	MITF inh 84.3 | MITF inh conf inactive | AlphaScreen intf2 inactive
Cc1nc(N2CCCN(C)CC2)c2c(-c3cccs3)csc2n1	none
FC(F)(F)c1ccccc1CN1CCN(C2CCCC2)CC1	MITF inh 64 | MITF inh conf inactive | AlphaScreen intf2 inactive
O=C(CNCCCN1CCOCC1)Nc1ccccc1N1CCCCCC1	MITF inh 70.6 | MITF inh conf inactive | AlphaScreen intf2 inactive
COC(=O)c1ccc([C@@H]2Nc3ccc(C(C)=O)cc3[C@@H]3C=CC[C@@H]32)cc1	none
COc1cc(CN2CCc3nnc(C(C)NC(=O)c4ccco4)n3CC2)ccc1F (stereo not given)	none
Nc1nonc1-c1noc(-c2ccccc2Br)n1	MITF inh 77 | MITF inh conf inactive | AlphaScreen intf2 inactive
CCOC(=O)c1[nH]c(C)c(C(=O)NCCCN2CCN(c3ccc(OC)cc3)CC2)c1C	none
Cc1ccc2c(Cl)c(C(=O)NCc3ccncc3)sc2c1	MITF inh 69.7 | MITF inh conf inactive | AlphaScreen intf2 inactive
Cc1ccc(NC(=O)Cn2cnc3c(cnn3-c3cccc(C)c3C)c2=O)cc1Cl	none
CC(C)(C)NCCOCCOc1ccccc1-c1ccccc1	MITF inh 63.3 | MITF inh conf inactive | AlphaScreen intf2 inactive
FC(F)(F)c1ccccc1CN1CCN(Cc2ccccc2C(F)(F)F)CC1	MITF inh 70 | MITF inh conf inactive | AlphaScreen intf2 inactive
S=c1nc(NCC2CCCO2)c2ccccc2[nH]1 (stereo not given)	none
COc1ccc(C(=O)N2CCN(Cc3cccnc3)CC2)cc1	MITF inh 67 | MITF inh conf inactive | AlphaScreen intf2 inactive
CCc1ccc2oc(-c3cccc(NC(C)=O)c3)nc2c1	none
CC1CCCC(N2CCN(Cc3ccc([N+](=O)[O-])cc3)CC2)C1 (stereo not given)	MITF inh 93.8 | MITF inh conf inactive | AlphaScreen intf2 inactive
Cc1cc(Cl)c(OCCN2CCNCC2)c(Br)c1	MITF inh 76 | MITF inh conf inactive | AlphaScreen intf2 inactive
Cc1ccc(N2C(=O)C3C4C=CC(C5CC45)C3C2=O)cc1 (stereo not given)	none
CC(=O)Nc1cc(NC(=O)Cc2ccccc2)ccc1Cl	none
Cc1ccc(Cl)cc1NC(=O)CC(NCc1ccccn1)C(=O)O (stereo not given)	MITF inh 101 | MITF inh conf 87 | AlphaScreen intf2 100
O=C(CCc1ccccc1)NC(=S)Nc1ccc2c(c1)C(=O)OC2	MITF inh 80 | MITF inh conf inactive | AlphaScreen intf2 inactive
CC(=O)Nc1ccc(Nc2nc(-c3c(C)nc4ncccn34)cs2)cc1	none
COC(=O)C(C(=O)OC)=C(/C=C/N(C)C)N(C)C	MITF inh 74 | MITF inh conf inactive | AlphaScreen intf2 inactive
COC(=O)c1ccccc1NC(=O)c1cccc(Cl)c1	none
COc1ccc2oc(=O)c(-c3nnc(-c4ccc(Cl)cc4)o3)cc2c1	MITF inh 83.9 | MITF inh conf inactive | AlphaScreen intf2 inactive
N#CC1=C(N)N(c2ccc(F)cc2)C2=C(C(=O)CCC2)C1c1ccc(F)cc1 (stereo not given)	none
C=CCN1C(=O)C2(C(C#N)=C(N)OC3=C2C(=O)CCC3)c2ccccc21 (stereo not given)	none
N#C/C(=C\c1nn(-c2ccccc2)c(N)c1C#N)c1ccco1	MITF inh 59 | MITF inh conf 83 | AlphaScreen DR inactive | AlphaScreen intf2 inactive
COc1ccc(/C=C2\SC(=Nc3ccccc3F)NC2=O)c(OC)c1	none
C[C@@H]1NC(=O)[C@@H]2C[C@H](NC(=O)Nc3cccc(F)c3)CN2C1=O	none
COc1ccc(-c2ncc3ccccn23)cc1OC	MITF inh 70 | MITF inh conf inactive | AlphaScreen intf2 36
COC(=O)CNC(=O)CN1C(=O)c2ccccc2S1(=O)=O	none
COCCN1CCC(CNS(=O)(=O)c2ccc(C)c(C)c2)CC1	none
COc1ccc(CCNCC(=O)Nc2ccccc2N2CCCCC2)cc1	MITF inh 60.7 | MITF inh conf inactive | AlphaScreen intf2 inactive
